High-throughput results deposited in PubChem BioAssay by Buhrlage Lab, Dana-Farber Cancer Institute and Novartis Institutes for BioMedical Research (Cambridge, Mass).
USP30 block = inhibitors of human USP30 deubiquitinase; purified USP30, Ub-rhodamine cleavage fluorescence; inhibition, % at 25 µM; 47,000 compounds, 5.3% hits
OTUD3 block = human OTUD3 deubiquitinase inhibition; purified OTUD3, Ub-rhodamine fluorescence, 2 h; inhibition, % at 25 µM; 47,000 compounds, 0.7% hits; AID 1645858
USP17 inh = inhibitors of human USP17 deubiquitinase. A8MUK1. purified USP17, Ub-rhodamine cleavage fluorescence, 3 h. inhibition, % at 50 µM. 47,000 compounds, 6.5% hits. AID 1645855
Target sequence (A8MUK1 whole entry, looked up): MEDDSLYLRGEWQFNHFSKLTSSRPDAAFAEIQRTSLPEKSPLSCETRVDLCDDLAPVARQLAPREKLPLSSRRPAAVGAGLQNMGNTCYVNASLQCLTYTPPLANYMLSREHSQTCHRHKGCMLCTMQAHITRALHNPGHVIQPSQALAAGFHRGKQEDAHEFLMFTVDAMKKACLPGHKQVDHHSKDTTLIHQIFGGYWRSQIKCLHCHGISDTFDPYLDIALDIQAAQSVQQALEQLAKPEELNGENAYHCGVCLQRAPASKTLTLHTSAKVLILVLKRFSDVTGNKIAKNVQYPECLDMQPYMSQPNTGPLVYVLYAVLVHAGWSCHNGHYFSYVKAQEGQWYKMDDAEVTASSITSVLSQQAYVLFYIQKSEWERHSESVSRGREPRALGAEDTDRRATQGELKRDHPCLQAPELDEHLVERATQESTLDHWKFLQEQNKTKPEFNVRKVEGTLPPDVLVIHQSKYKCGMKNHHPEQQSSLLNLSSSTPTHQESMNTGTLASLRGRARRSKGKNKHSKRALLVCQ
USP28 block = human USP28 deubiquitinase inhibition; purified USP28, Ub-rhodamine cleavage fluorescence, 30 min; inhibition, % at 25 µM; 47,000 compounds, 3% hits; AID 1645857
* hit, by the source's call; / = no result given. Shown are actives, neighbours in structure and some others; about 11% of the full set was active somewhere. Cut-off read from the data, not from the text of the source: active = inhibition above about 30%; inactive = the rest.

SMILES	USP30 block	OTUD3 block	USP17 inh	USP28 block
COc1ccc(C(=O)COC(=O)c2ccc(Oc3ccccc3)cc2)cc1OC	-3	7	7	15
O=C(NCc1ccc(F)cc1)c1nnc(Cc2ccc(Cl)cc2)o1	3	0	4	1
Cc1c(C#N)c2ccccc2n1CC(=O)NCC1CCCO1 (centres undefined)	-30	-12	-7	-8
Cc1cccc(NC(=O)Cn2c(-c3nc(C)no3)cccc2=O)c1	7	0	-1	9
Cc1ccc(N(CC(=O)N2CCC(Cc3ccccc3)CC2)S(=O)(=O)c2ccccc2)c(C)c1	12	2	0	5
Cc1nc2c(NC(=O)NCc3ccccc3)cccn2n1	-10	-9	0	1
CCOc1ccc(NC(=O)CC2N=C(N3CCN(c4ccccc4F)CC3)NC2=O)cc1 (centres undefined)	35*	13	13	3
O=C(CC1c2ncccc2C(=O)N1c1ccc(Cl)cc1)N1CCC2(CC1)OCCO2 (centres undefined)	-9	-8	-5	-6
CCCN1Cc2cccc(C(=O)NCCc3ccccc3)c2C1=O	8	5	0	31*
CCCCN1CC(C(=O)Nc2ccc(C(=O)Nc3ccc(C(N)=O)cc3)cc2)CC1=O (centres undefined)	6	-1	6	-3
O=C(Nc1ccc(-c2cn3ccsc3n2)cc1)c1ccccc1Br	37*	13	17	17
O=C(Nc1ccc2c(c1)OCO2)C(Cc1cc(Cl)cc2c1OCOC2)C(=O)c1ccccc1 (centres undefined)	2	1	0	-4
CCOc1nccnc1NC1CCN(C(=O)c2ccccc2)CC1	19	13	18	13
COc1cc2ncn(CC(=O)N[C@@H](Cc3ccccc3)C(=O)O)c(=O)c2cc1OC	0	0	-9	-5
CC1CCN(S(=O)(=O)c2ccc(C(=O)Nc3ccc(S(N)(=O)=O)cc3)cc2)CC1	68*	0	10	21
CC1CCCN(S(=O)(=O)c2cc3cc(F)ccc3oc2=O)C1 (centres undefined)	15	4	58*	0
COc1cccc(CNC(=O)[C@H](C)NC(=O)N2CCn3c2nc2ccccc23)c1	-1	-10	-22	-7
COCCn1ccc2nc(C)c(C(=O)N3CCN(c4ccccn4)CC3)cc2c1=O	-50	-11	-28	-24
O=C1NC2(CCN(C(=O)CSc3ccncc3)CC2)Nc2ccccc21	5	4	12	2
Cc1cc(NC(=O)C(=O)NCC2CCN(C(C)C)CC2)no1	33*	10	10	2
CCN(CC)c1ccc(C(=O)CN2CCC(S(=O)(=O)c3ccc(-c4ccco4)cc3)CC2)cc1	-10	2	31*	10
Cc1ccccc1C(=O)N1CCN(CCNC(=O)C(=O)Nc2ccc(Cl)cc2)CC1	42*	14	15	13
Fc1ccc(OCCn2c(COc3ccccc3)nc3ccccc32)cc1	16	4	23	27
CC(C)(C)C(=O)N1CCC(c2nc3c(nnn3Cc3ccccc3)c(=O)[nH]2)CC1	29	5	11	9
O=C(Nc1ccc(Cl)cc1)c1nc(-n2cnnc2)ccc1Cl	17	15	36*	9
SMILES	USP30 block	OTUD3 block	USP17 inh	USP28 block
COc1cc(OC)cc(-n2c(=O)c3sccc3n(CC(=O)c3ccc(F)cc3)c2=O)c1	56*	9	20	10
Cc1nnc(NC(=O)C2CCN(c3ccc(S(N)(=O)=O)cc3[N+](=O)[O-])CC2)o1	29	67*	73*	66*
COc1cc(O)c2c(c1C)C(C)(C(C)=O)OC2=O (centres undefined)	-17	5	-47	-3
OCCCNc1ncnc2c1c(-c1ccccc1)c(-c1ccccc1)n2Cc1ccco1	0	-20	0	-12
CC(OC(=O)c1cc(S(=O)(=O)Nc2ccccc2F)ccc1Cl)C(=O)Nc1ccc([N+](=O)[O-])cc1C(F)(F)F (centres undefined)	-8	5	10	15
Cc1ccccc1NC(=O)Nc1ccccc1OCc1cc(=O)n2cccc(C)c2n1	43*	40*	47*	28
CC(C)[C@@H](NC(=O)C1CCN(C(=O)[C@H](N)Cc2ccccc2)CC1)C(=O)NCc1ccccc1F	43*	27	12	15
NCc1ccc([C@@H]2CN(C(=O)c3ccc4ncccc4c3)C[C@H]2c2ccn[nH]2)cc1	/	5	68*	/
Cc1cc(C(=O)N2CCCCC2)c2c(=O)n(Cc3ccc4nonc4c3)c(=O)n(C)c2n1	-20	7	34*	8
COc1cccc(OC)c1C(=O)C1CC(=O)Nc2n[nH]c(C)c21 (centres undefined)	5	0	-2	-2
COc1ccc(C(=O)N2CCC(c3nc4c(nnn4Cc4cc(C)ccc4C)c(=O)[nH]3)CC2)cc1	30*	7	36*	26
CC(C)C(=O)N1CCc2cc(-c3csc(NC(=O)CN4CCCCCC4)n3)ccc21	-52	-6	4	-4
N#Cc1sc2ccccc2c1N1CCCC1	-26	-9	/	-3
COC(=O)c1ccccc1NC(=O)CSc1nnc(-c2ccc(C(C)(C)C)cc2)n1C1CCCC1	52*	-37	15	12
Cc1ccc(COc2cc(C(=O)NCC3CCCO3)c3ccccc3n2)cc1 (centres undefined)	46*	4	5	3
O=C(/C=C/c1cnc2ccccc2c1)NCc1ccccc1	41*	3	50*	17
CC1CCN(C(=O)C2CCN(S(=O)(=O)Cc3ccc(F)cc3)CC2)CC1	2	-4	-11	-11
CCN(C(=O)Cc1cc2ccccc2[nH]1)C1(C(=O)Nc2cccc(C)c2)CCCCC1	-21	0	-11	-9
CC(C)(C)C(=O)Nc1ccc(C(=O)Nc2cccc(-c3nnc(-c4ccccc4)o3)c2)cc1	55*	18	44*	30
O=S(=O)(c1ccc(-c2ccco2)cc1)C1CCN(Cc2cccnc2)CC1	-39	-3	21	-7
Cn1c(CNS(=O)(=O)c2ccc(Cl)cc2)nnc1SCc1cccc(C(F)(F)F)c1	-1	-5	-15	7
Cc1cccc(NC(=O)CNc2nc(Nc3ccccc3)nc(Nc3ccccc3)n2)c1	32*	13	/	15
COc1ccc(-c2nc(SCC(=O)Nc3ccc(Cl)cc3F)n[nH]2)cc1	33*	-4	59*	-1
Cc1cc(C)cc(N(CCC(=O)Nc2ccc(N3CCOCC3)cc2)S(=O)(=O)c2ccc(Cl)cc2)c1	41*	35*	32*	13
Cc1ccc(S(=O)(=O)N[C@@H](Cc2ccccc2)C(=O)N2CCC(C(=O)N[C@@H](Cc3c[nH]c4ccccc34)C(=O)O)CC2)cc1	-1	-2	/	0
SMILES	USP30 block	OTUD3 block	USP17 inh	USP28 block
COc1cc(OC)c(NC(=O)Cn2c(=O)n(Cc3ccccc3Cl)c(=O)c3cc(OC)c(OC)cc32)cc1Cl	60*	24	29	36*
COc1ccc(-c2noc(NCCc3ccccc3)n2)cc1	24	14	37*	15
COc1cc2c(cc1OC)CN(c1ncnc3scc(-c4ccccc4)c13)CC2	-28	-26	-42	1
COCCN1C[C@H]2CCN(C(=O)NC3CCCC3)CC[C@H]2S1(=O)=O	-25	-5	-25	-15
CC(=O)c1cccc(NC(=O)CSc2nnc(-c3ccncc3)n2Cc2ccccc2)c1	-10	-2	0	0
COc1ccc(S(=O)(=O)Nc2cccc(N3CCCS3(=O)=O)c2)cc1	-10	-1	0	0
